Nine molecules from PubChem BioAssay (NCATS) can be followed below.

Values joined by “and” are separate entries in the source; they are usually repeats but may differ in a detail not shown here. Identical values can stand only once. Records with an inconclusive call do not appear. Active and inactive are the calls of the source. Unless noted, the call rests on the fitted dose curve; in most records, active means well fitted curve in the direction sought with a large enough effect; inconclusive means small, poorly fitted or top-dose-only effect, or another doubt; inactive means no such curve, though single readings can be large; an effect the other way counts as inactive or inconclusive.

Test [1] in a line: Cell Viability - Hek293 (AID 427;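 active means compounds whose dose-response curve shows a full or clear partial loss of cell viability, called from curve shape rather than a numeric limit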;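 further: potency means the concentration at half of the fitted maximal effect; cells exposed to compound for 40 hours at 37 °C before reading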). The note with it: qHTS. The procedure, abridged: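 Luminescent ATP content (CellTiter-Glo, 20 min at room temperature) was measured after a 40 hr, 37 °C compound exposure of HEK293 cells. AC50 values came from Hill-equation fits of qHTS concentration-response data normalized to DMSO and 100 uM tamoxifen.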
Background: In qHTS, concentration-response curves come from the screen itself.

A short description of test [2]: Cell Viability - MRC5 (AID 434; calls by dose curve;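 further: potency means the concentration at half of the fitted maximal effect; cells exposed to compound for 40 hours at 37 °C; potency reflects cytotoxicity seen as loss of intracellular ATP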). The note with it: MRC5 lung fibroblast viability, qHTS. The procedure, abridged: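 ATP luminescence read-out (CellTiter-Glo, 20 min RT) after 40 hr, 37 °C compound exposure of 1500 MRC5 cells/well. Data normalized to DMSO (basal) and 100 uM tamoxifen (100% inhibition); AC50 from standard Hill equation.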
The nature of test [3]: Cell Viability - NIH 3T3 (AID 541).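 Further: cells exposed to compound for 40 hours; plate controls were DMSO alone for no effect and tamoxifen positive control for full effect; nearly all actives have a fitted effect of over 25% in size.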 The note with it: NIH 3T3 cell viability, qHTS; activity change, negative = cytotoxicity: at 92.2 µM (top of the series). The gist of the method: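 qHTS format; 40 hr compound exposure, 37 °C; CellTiter-Glo luminescence (cellular ATP) read-out after 20 min at RT. Decrease in ATP = cytotoxicity; AC50 from standard Hill fit.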
Test [4] concerns the target Peroxisome proliferator-activated receptor delta (Homo sapiens) (UniProt Q03181). The experiment in a line: qHTS assay for small molecule agonists of peroxisome proliferator-activated receptor delta signaling (AID 588534; calls by dose curve;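 further: 0% = DMSO basal wells and 100% = positive control agonist at 10 µM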). The note with it: HEK293T PPARdelta-UAS-bla, beta-lactamase ratio, 18 h; series mostly up to 76.7 µM. The procedure, abridged:
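Titration series tested in agonist mode on beta-lactamase reporter cells; 18 hrs at 37 C after a 5 hr pre-incubation. Readout: CCF4 fluorescence, 2 hrs RT. Hill equation gives EC50 and maximal response.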

The nature of test [5]: qHTS assay for small molecule antagonists of peroxisome proliferator-activated receptor delta signaling (AID 588535; active means well fitted inhibition curve with a large enough effect in the signal ratio, with a control signal flat, not every such curve was filed as active; the % refers to the signal ratio;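 on max response: cells co-treated with a PPAR-delta agonist as stimulator during compound exposure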). Particulars: HEK293T PPARd-UAS-bla, beta-lactamase FRET ratio, 18 h; 460 nm channel. The procedure, abridged:
(§1)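 Beta-lactamase reporter read-out (405 nm excitation, 460/530 nm emission) after CCF4 loading for 2 hrs at RT. HEK293T PPAR-delta-UAS-bla cells, 2% charcoal/dextran FBS, compounds for 18 hrs at 37 C. Hill fit gave IC50 and efficacy.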

In test [6] the target is Peroxisome proliferator-activated receptor delta (Homo sapiens) (UniProt Q03181). The test is described as above. Particulars: HEK293T PPARd-UAS-bla, beta-lactamase FRET ratio, 18 h; series mostly up to 76.7 µM. The gist of the method: as §1
Test [7] addresses Peroxisome proliferator-activated receptor gamma (Homo sapiens) (UniProt P37231). As to the kind of experiment: qHTS assay for small molecule antagonists of peroxisome proliferator-activated receptor gamma signaling (AID 588537; active means well fitted inhibition curve with a large enough effect in the signal ratio, with a control signal flat, not every such curve was filed as active; the % refers to the signal ratio; further: potency means the concentration at half of the fitted maximal effect). The note with it: HEK293 PPARg-UAS-bla, beta-lactamase ratio, antagonist mode; series mostly up to 76.8 µM. The procedure, abridged:
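Read-out: CCF4 fluorescence (ex 405, em 460/530 nm) after 2 h at RT. Cells were HEK293 carrying a UAS-bla reporter and treated 16 h at 37 C with compound plus rosiglitazone (50 nM final). Normalized to rosiglitazone and DMSO.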

Test [8] can be described thus: qHTS assay for small molecule agonists of the antioxidant response element (ARE) signaling pathway (AID 651741; active means well fitted activation curve with a large enough effect in the signal ratio; the % refers to the signal ratio; further: potency means the concentration at half of the fitted maximal effect; on activation: % of control where 0% means no effect). Particulars: HepG2 ARE-bla reporter, beta-lactamase FRET ratio, 16 h; series mostly up to 96 µM. The gist of the method:
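HepG2 ARE-bla reporter cells, 2,000/well; 5 h settle at 37 C/5% CO2; compound pin transfer (23 nL, DMSO); 16 h at 37 C; LiveBLAzer B/G FRET substrate, 2 h RT; fluorescence intensity read.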

A short description of test [9]: qHTS assay for small molecule activators of the nuclear factor-kappa B (NF-kB) signaling pathway (AID 651749; active means well fitted activation curve with a large enough effect in the signal ratio; the % refers to the signal ratio; further: % of control where 0% means no effect). The note with it: NF-kB-bla ME-180 cells, beta-lactamase FRET ratio, 16 h; stronger effect = higher value. The procedure, abridged: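 NF-kB-bla ME-180 cells, 2,000/well; 23 nL compound or DMSO pinned; 16 hr, 37C/5% CO2; beta-lactamase FRET read-out.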
Test [10] is described as follows: Cell Viability - H-4-II-E (AID 543).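 Further: cells exposed to compound for 40 hours; on the % scale 0 is the no-effect control and ±100 the full control effect; nearly all actives have a fitted effect of over 35% in size.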 The note with it: H-4-II-E rat hepatoma viability; series mostly up to 92.2 µM. The procedure, abridged: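 qHTS, rat hepatoma H-4-II-E, 1500 cells/well; 40 hr compound exposure, 37 °C; CellTiter-Glo ATP luminescence after 20 min RT; AC50 by standard Hill fit.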
Test [11] in a line: Cellular Toxicity (caspase-3) Mesangial (AID 660).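 Further: combined caspase 3 and 7 activity read by Caspase-Glo luminescence; cells exposed to compound for 16 h before the caspase read.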 Particulars: mesangial cells, normalized: DMSO 0%, 100 µM tamoxifen 100%; series mostly up to 91.7 µM. The gist of the method:
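Luminescent Caspase-Glo 3/7 readout (aminoluciferin substrate cleavage, 20 min RT) after 16 h compound exposure at 37 °C of normal human mesangial cells. Signal increase normalized between DMSO basal and 100 uM tamoxifen; Hill-equation AC50.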

A short description of test [12]: Cell Viability - LYMP2-011 (AID 969).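 Further: cells exposed to compound for 24 hours; nearly all actives have a fitted effect of over 60% in size.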 Further: potency means the concentration at half of the fitted maximal effect. The note with it: LYMP2-011 lymphoblastoid cells viability; series mostly up to 92.2 µM. The procedure, abridged: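 Luminescent ATP read-out (CellTiter-Glo, 30 min RT) after 24 hr compound exposure at 37 C in human lymphoblastoid cells, 2500 cells/well. Decreasing ATP indicates cytotoxicity; AC50 from standard Hill fit.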
The nature of test [13]: Cell Viability - LYMP2-025 (AID 976). Further: potency means the concentration at half of the fitted maximal effect.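 On activity change, negative = cytotoxicity: plate controls were DMSO only for no effect and tetraoctylammonium bromide control for full effect.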 The note with it: LYMP2-025 lymphoblastoid cell viability; series mostly up to 92.2 µM. The gist of the method:
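CellTiter-Glo luminescence (cellular ATP) after 24 h compound exposure at 37 C; LYMP2-025 human lymphoblastoid cells, 2500/well, complete medium. Tetraoctylammonium bromide positive control. AC50 by Hill equation fit of qHTS concentration-response.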

Test [14] concerns the target Bile acid receptor (Homo sapiens) (UniProt Q96RI1). The experiment in a line: qHTS assay for small molecule agonists of farnesoid X receptor signaling (AID 588527; calls by dose curve;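 further: 0% = vehicle basal and 100% = reference agonist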). The note with it: HEK293T FXR-UAS-bla, beta-lactamase ratio, 16 h; stronger effect = higher value. The gist of the method: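 Agonist-mode beta-lactamase reporter in GeneBLAzer FXR-UAS-bla HEK293T cells, titration up to 92 uM, 16 h exposure at 37 C, CCF4 fluorescence. Response scaled to DMSO (0%) and 100 uM chenodeoxycholic acid (100%), then Hill-fitted for EC50 and efficacy.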

The target of test [15] is Glucocorticoid receptor (Homo sapiens) (UniProt P04150). The experiment in a line: qHTS assay for small molecule agonists of glucocorticoid receptor signaling (AID 588532; active means well fitted curve in the direction sought with a large enough effect in the signal ratio, with a control signal flat; the % refers to the signal ratio;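 further: 100% = dexamethasone at 0.1 µM and 0% = DMSO only wells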). The note with it: HeLa MMTV-bla, beta-lactamase ratio, agonist, 18 h; stronger effect = higher value; percent of dexamethasone control, DMSO zero. The gist of the method:
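HeLa GRE-bla reporter cells; 18 h compound exposure at 37 C; 2 h CCF4 loading at room temperature; fluorescence at 460 and 530 nm; EC50 by Hill equation.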

Test [16] has the same target. The experiment in a line: qHTS assay for small molecule antagonists of glucocorticoid receptor signaling (AID 588533; active means well fitted inhibition curve with a large enough effect in the signal ratio, with a control signal flat, not every such curve was filed as active; the % refers to the signal ratio;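 further: cells stimulated with 2 nM dexamethasone as agonist; on the % scale 0 is the no-effect control and ±100 the full control effect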). The note with it: HeLa MMTV-bla, GRE beta-lactamase ratio, antagonist mode, 18 h; series mostly up to 76.8 µM. The procedure, abridged:
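Antagonist-mode qHTS: compound titrations added to GRE-bla HeLa cells, then dexamethasone 2 nM final; 18 h, 37 C. CCF4 FRET fluorescence normalized to dexamethasone and DMSO; IC50 from Hill fit.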

Test [17] in a line: Cell Viability - BJ (AID 421; calls by dose curve;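 further: potency means the concentration at half of the fitted maximal effect; cells exposed to compound for 40 hours at 37 °C before readout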). The note with it: BJ fibroblast viability, qHTS. The gist of the method: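 Cytotoxicity as drop in intracellular ATP (CellTiter-Glo, 20 min RT) after 40 hr compound exposure of BJ fibroblasts at 37 °C. Titrations scaled between DMSO and 100 uM tamoxifen, Hill-fitted for AC50.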
For test [18], the target named is Estrogen receptor (Homo sapiens) (UniProt P03372). As to the kind of experiment: qHTS assay for small molecule agonists of estrogen receptor alpha signaling (AID 588514; calls by dose curve;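 further: 0% = vehicle only and 100% = reference agonist; nearly all actives have a fitted effect of over 70% in size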). Particulars: ER-alpha-UAS-bla HEK293, beta-lactamase ratio, 18 h; series mostly up to 76.8 µM. The procedure, abridged: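 Read-out: CCF4 fluorescence from a beta-lactamase reporter in ER-alpha-UAS-bla HEK 293 cells after 18 hrs of compound exposure at 37 C. Normalized to 20 nM 17-beta-estradiol (100%) and DMSO (0%).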

Test [19] deals with Peroxisome proliferator-activated receptor gamma (Homo sapiens) (UniProt P37231). The experiment in a line: qHTS assay for small molecule agonists of peroxisome proliferator-activated receptor gamma signaling (AID 588536; active means well fitted curve in the direction sought with a large enough effect in the signal ratio, with a control signal flat, not every such curve was filed as active; the % refers to the signal ratio;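 further: 0% = DMSO basal wells and 100% = rosiglitazone at 2 µM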). The note with it: HEK293 PPARg-UAS-bla, beta-lactamase ratio, 16 h, percent of rosiglitazone response, DMSO as zero; series mostly up to 76.7 µM. The procedure, abridged: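 This is an agonist-mode beta-lactamase reporter assay in HEK293 PPAR-gamma-UAS-bla cells with 1% charcoal/dextran FBS. Compound titrations ran 16 h at 37 C before CCF4 detection. EC50 and efficacy are Hill fits scaled to 2 uM rosiglitazone (100%) and DMSO basal.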

For test [20], the target named is Estrogen receptor (Homo sapiens) (UniProt P03372). As to the kind of experiment: qHTS assay for small molecule antagonists of estrogen receptor alpha signaling (AID 588513; active means well fitted curve in the direction sought with a large enough effect in the signal ratio, with a control signal flat, not every such curve was filed as active; the % refers to the signal ratio; further: on the % scale 0 is the no-effect control and ±100 the full control effect). Particulars: ER-alpha-UAS-bla HEK293, beta-lactamase ratio, antagonist mode; series mostly up to 76.9 µM. The gist of the method: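 Fluorescence from CCF4 substrate after 2 h at room temperature gave reporter activity; cells had been exposed to compound and 0.5nM 17-beta-estradiol for 18 h at 37 C. Hill-equation fitting yielded IC50 and maximal response.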

Glucocorticoid receptor (Homo sapiens), sequence (P04150 whole entry, looked up): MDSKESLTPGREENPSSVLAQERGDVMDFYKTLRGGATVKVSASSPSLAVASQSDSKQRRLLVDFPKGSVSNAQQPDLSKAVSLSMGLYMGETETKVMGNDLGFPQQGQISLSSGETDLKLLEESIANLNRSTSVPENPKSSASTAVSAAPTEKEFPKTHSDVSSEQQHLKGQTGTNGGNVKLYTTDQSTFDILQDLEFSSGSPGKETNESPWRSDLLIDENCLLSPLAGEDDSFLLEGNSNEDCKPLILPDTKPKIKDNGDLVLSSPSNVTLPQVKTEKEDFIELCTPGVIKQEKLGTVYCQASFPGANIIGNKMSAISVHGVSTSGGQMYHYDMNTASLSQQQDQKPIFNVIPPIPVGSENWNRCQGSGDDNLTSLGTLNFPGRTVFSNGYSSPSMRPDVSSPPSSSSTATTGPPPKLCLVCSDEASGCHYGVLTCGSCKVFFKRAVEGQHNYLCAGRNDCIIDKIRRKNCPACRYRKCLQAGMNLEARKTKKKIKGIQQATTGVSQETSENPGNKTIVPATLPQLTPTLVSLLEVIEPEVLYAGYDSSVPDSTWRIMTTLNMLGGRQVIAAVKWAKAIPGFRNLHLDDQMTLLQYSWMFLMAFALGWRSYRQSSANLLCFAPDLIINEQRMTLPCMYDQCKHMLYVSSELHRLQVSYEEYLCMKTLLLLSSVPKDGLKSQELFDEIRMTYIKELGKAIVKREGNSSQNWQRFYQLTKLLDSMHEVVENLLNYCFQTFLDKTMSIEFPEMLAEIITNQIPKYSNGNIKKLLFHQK
Estrogen receptor (Homo sapiens), sequence (P03372 whole entry, looked up): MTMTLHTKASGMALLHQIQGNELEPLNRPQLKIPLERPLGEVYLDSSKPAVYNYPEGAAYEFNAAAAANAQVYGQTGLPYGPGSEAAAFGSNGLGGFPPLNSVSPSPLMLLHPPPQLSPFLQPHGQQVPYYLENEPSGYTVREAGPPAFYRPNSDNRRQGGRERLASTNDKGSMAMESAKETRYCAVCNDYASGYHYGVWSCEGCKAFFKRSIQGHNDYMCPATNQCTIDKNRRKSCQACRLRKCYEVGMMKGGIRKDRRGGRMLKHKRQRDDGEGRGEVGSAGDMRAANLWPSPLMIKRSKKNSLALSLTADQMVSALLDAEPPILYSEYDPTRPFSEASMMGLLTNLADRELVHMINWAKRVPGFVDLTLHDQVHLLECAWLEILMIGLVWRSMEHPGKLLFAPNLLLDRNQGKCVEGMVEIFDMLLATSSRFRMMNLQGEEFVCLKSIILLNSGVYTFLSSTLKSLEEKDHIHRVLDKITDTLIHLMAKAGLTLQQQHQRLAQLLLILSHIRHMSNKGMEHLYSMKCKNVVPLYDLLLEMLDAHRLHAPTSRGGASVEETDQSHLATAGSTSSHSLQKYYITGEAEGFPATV
Bile acid receptor (Homo sapiens), sequence (Q96RI1 whole entry, looked up): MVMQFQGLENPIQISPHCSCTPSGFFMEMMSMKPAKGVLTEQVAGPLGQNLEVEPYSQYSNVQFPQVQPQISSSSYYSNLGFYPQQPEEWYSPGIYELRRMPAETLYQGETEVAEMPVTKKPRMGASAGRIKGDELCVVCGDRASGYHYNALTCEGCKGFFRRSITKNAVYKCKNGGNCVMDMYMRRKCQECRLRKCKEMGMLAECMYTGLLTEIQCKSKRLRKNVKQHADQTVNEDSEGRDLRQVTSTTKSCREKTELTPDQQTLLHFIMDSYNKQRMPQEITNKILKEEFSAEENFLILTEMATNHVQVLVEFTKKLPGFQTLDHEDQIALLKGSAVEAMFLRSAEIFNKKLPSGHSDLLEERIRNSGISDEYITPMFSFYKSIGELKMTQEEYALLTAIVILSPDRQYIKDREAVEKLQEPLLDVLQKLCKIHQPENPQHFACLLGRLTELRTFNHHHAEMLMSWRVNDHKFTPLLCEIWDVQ
Peroxisome proliferator-activated receptor gamma (Homo sapiens), sequence (P37231 whole entry, looked up): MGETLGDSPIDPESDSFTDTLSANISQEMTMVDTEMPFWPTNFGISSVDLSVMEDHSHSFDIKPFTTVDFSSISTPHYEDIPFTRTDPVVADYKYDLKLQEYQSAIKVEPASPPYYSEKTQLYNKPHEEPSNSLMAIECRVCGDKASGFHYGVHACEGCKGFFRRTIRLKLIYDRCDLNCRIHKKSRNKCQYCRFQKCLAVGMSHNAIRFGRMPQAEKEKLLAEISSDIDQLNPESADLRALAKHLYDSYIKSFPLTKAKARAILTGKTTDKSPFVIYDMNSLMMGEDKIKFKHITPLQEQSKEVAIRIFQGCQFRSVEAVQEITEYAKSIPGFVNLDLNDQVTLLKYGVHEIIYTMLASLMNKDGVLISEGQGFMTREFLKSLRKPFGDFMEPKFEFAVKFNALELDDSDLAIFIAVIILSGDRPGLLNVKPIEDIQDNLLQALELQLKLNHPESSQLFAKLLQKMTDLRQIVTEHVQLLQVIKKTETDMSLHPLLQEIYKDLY
Peroxisome proliferator-activated receptor delta (Homo sapiens), sequence (Q03181 whole entry, looked up): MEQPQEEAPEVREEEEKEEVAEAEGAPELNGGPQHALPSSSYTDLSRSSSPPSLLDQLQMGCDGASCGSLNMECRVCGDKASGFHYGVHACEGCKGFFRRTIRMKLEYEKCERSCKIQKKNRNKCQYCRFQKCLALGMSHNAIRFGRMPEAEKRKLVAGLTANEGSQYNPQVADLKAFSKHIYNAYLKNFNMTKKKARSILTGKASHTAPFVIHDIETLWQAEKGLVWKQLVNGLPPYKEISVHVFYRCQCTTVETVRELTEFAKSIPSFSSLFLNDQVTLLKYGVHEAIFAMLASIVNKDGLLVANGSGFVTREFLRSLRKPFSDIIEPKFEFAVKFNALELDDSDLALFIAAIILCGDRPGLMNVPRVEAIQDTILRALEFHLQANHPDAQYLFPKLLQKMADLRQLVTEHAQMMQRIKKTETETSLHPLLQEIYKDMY

On to `CC(C)(Cl)Cl`, for which the Potency in test [1] and in [2] was > 92 µM (inactive) throughout. The Potency entry in test [3], in [7] and in test [8] was “inactive” in each case. Also, the outcome in test [4] and in test [6] was inactive. The max response in [5] was -19.4%. Further, the activation in [9] is 0.397% (inactive).
`O=C(O)c1cc(Cl)ccc1Cl`: the Potency in test [1] and in test [2] was > 92 µM (inactive) throughout. For the same molecule, the Potency entry in [10], in test [12], in test [13] and in test [8] was “inactive” each time. In addition, the outcome in test [11], in test [16], in test [4] and in test [6] was inactive. In addition, the activation in test [14] was -1.21% (inactive); in test [15], -4.37% (inactive). Also, the max response in [5] is 35.4%.
On to `CC(C)C#N`, for which the Potency in test [17], in test [1] and in [2] was > 92 µM (inactive) each time. The Potency result in [3], in test [12], in [13] and in test [7] was “inactive” in each case. Besides, the molecule was classed as inactive in [11], in test [16], in [4] and in test [6]. The activation in [15] is 1.53% (inactive); in test [9], -0.872% (inactive). In [5], the max response is -11.5%.
Consider `Nc1ccc(Cc2ccc(N)c(Cl)c2)cc1Cl`, for which the Potency in [17] is > 92 µM (inactive); in test [2] it was > 92 µM (inactive); in test [7], 39.8 µM (active). The Potency result in [3], in test [13] and in test [18] was “inactive” in each case. For the same molecule, the outcome in [11] and in [19] was inactive. In addition, the activation in test [15] is -1.55% (inactive).
For `O=[N+]([O-])CCO`, the Potency in [17], in test [1] and in test [2] was > 92 µM (inactive) in each case. Besides, the Potency result in [3], in [10], in test [12], in test [20] and in test [18] was “inactive” each time. For the same molecule, the result in test [11] and in [16] was inactive. For the same molecule, the activation in test [15] is -6.62% (inactive); in [9] it was -0.859% (inactive).
As to `N#C/C=C/C#N`, the Potency was > 92 µM (inactive) in [2], 39.8 µM (active) in test [12], 50.1 µM (active) in test [13] and 37.6 µM (active) in [8]. For the same molecule, in test [3], the activity change, negative = cytotoxicity is -156% (active). In [20], the Potency result is “inactive”. Moreover, the result in test [16] and in test [4] was inactive.
Take `Nc1ccc([N+](=O)[O-])cc1N`: the Potency in test [17] was > 92 µM (inactive); in [1], > 92 µM (inactive); in [8], 3.76 µM (active) and 2.73 µM (active). Moreover, the Potency result in [10], in test [12] and in [7] was “inactive” in each case. In addition, the result in test [11], in test [4], in test [6] and in test [19] was inactive. Besides, the max response in [5] is 3.68%.
`C=CCBr`: the Potency in test [1] and in [2] was > 92 µM (inactive) throughout. Also, the Potency entry in [3], in test [10], in [13], in test [20], in test [18] and in test [8] was “inactive” in each case. Also, the molecule was classed as inactive in test [11]. Further, the activation in [14] is -2.82% (inactive); in test [15] it was 0.974% (inactive).
As for `Brc1cccc(-c2ccccc2)c1`, the Potency in test [17] and in test [1] was > 92 µM (inactive) throughout. Also, the Potency result in [10], in [12], in test [13], in test [20] and in test [18] was “inactive” throughout. The activation is -2.22% (inactive) in test [14], -4.94% (inactive) in [15] and -1.09% (inactive) in [9]. The outcome in test [16] was inactive.
